# Reference: PubChem BioAssay (NCI)
# Compounds without any hit were thinned out: in the full panel of roughly 79,000, 15% have a hit. Unmarked numbers belong to inactive results. No stated cut-off is given here; in the data, active means growth inhibition above about 70%; inactive means the rest.
# Assays:
# [1] = NCI Yeast Anticancer Drug Screen. Data for the rad50 strain (AID 155);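 further: 0% = growth of vehicle-only cultures of the same strain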; conditions: S. cerevisiae rad50 strain growth inhibition; at 50.0 µM; hits give high values
# In short: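 Genetically altered yeast (DNA repair pathway); compound treatment; growth inhibition vs vehicle ctrl.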
# [2] = NCI Yeast Anticancer Drug Screen. Data for the mec2-1 strain (AID 157); conditions: S. cerevisiae mec2-1 strain, at 50.0 µM, hits give high values
# In short: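 Yeast mec2-1 mutant treated with compound. Readout: growth inhibition vs vehicle controls.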
# [3] = NCI Yeast Anticancer Drug Screen. Data for the mlh1 rad18 strain (AID 175); conditions: S. cerevisiae mlh1 rad18 strain growth inhibition; at 50.0 µM; hits give high values
# In short: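 Yeast w/ defined DNA-repair lesions; compound exposure; growth vs vehicle controls → % inhibition.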
# [4] = NCI Yeast Anticancer Drug Screen. Data for the sgs1 mgt1 strain (AID 161);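 further: 0% = growth of cultures given vehicle only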; conditions: S. cerevisiae sgs1 mgt1 strain, at 50.0 µM, hits give high values
# In short: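 Read-out: growth inhibition vs vehicle controls. Cells: mutant yeast strain deficient in DNA damage repair.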
# [5] = NCI Yeast Anticancer Drug Screen. Data for the cln2 rad14 strain (AID 165);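 further: 0% = growth equal to vehicle treated cultures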; conditions: S. cerevisiae cln2 rad14 strain, at 50.0 µM, hits give high values
# In short: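 cln2 rad14 yeast strain; compound exposure; growth inhibition read vs vehicle controls.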
# [6] = NCI Yeast Anticancer Drug Screen. Data for the bub3 strain (AID 167); conditions: S. cerevisiae bub3 mutant strain, at 50.0 µM, hits give high values
# In short: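 Yeast carrying a defined mutation is treated with each compound, and growth is compared with that of vehicle-exposed cells to give inhibition.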
structure (smiles),measurement,setting,value
CCOC(=O)C(C#N)N=Nc1ccccc1 (stereo unspecified),growth inhibition,[1],10.2%
same,growth inhibition,[2],-7%
same,growth inhibition,[3],10.2%
O=C(NNCN1C(=O)c2ccccc2C1=O)c1ccccc1,growth inhibition,[1],-13.8%
same,growth inhibition,[2],-15.7%
same,growth inhibition,[3],-4.7%
CC(=O)CCN(Cc1ccccc1)Cc1ccccc1,growth inhibition,[1],1.7%
same,growth inhibition,[2],-1.95%
same,growth inhibition,[3],22.4%
Cc1ccc(/C=N/N2C(=O)c3ccccc3C2=O)cc1,growth inhibition,[1],-28.9%
same,growth inhibition,[2],-43.1%
same,growth inhibition,[3],-37.9%
Nc1n[nH]c(=S)n1-c1ccc(Cl)cc1,growth inhibition,[1],-14.3%
same,growth inhibition,[2],-29.6%
same,growth inhibition,[3],-13%
CCC(=O)N/N=C/C=N/NC(=O)c1ccncc1,growth inhibition,[1],-30.7%
same,growth inhibition,[2],-31.8%
same,growth inhibition,[3],-7.25%
COc1cccc(/C=C/C(=O)c2ccc(Cl)cc2)c1OC,growth inhibition,[1],27%
same,growth inhibition,[2],30.1%
same,growth inhibition,[3],16.2%
S=C(S)NC1CCCCCCCCCCC1,growth inhibition,[1],45.8%
same,growth inhibition,[2],23.8%
same,growth inhibition,[3],39%
CCO/C=C1\SC(=S)N(c2ccc(C(=O)O)cc2)C1=O,growth inhibition,[1],-6.05%
same,growth inhibition,[2],-16.3%
same,growth inhibition,[3],13.2%
O=C1OC(=O)C2C1OC1C(=O)OC(=O)C12 (stereo unspecified),growth inhibition,[1],-35.6%
same,growth inhibition,[2],-33.1%
same,growth inhibition,[3],-28.1%
CC1(c2ccc3ccccc3c2)CCC(=O)O1 (stereo unspecified),growth inhibition,[1],-2.75%
same,growth inhibition,[2],-30%
same,growth inhibition,[3],-4.8%
COc1cc2c(cc1O)C(Cc1ccc(OC)c(OC)c1)N(C)CC2 (stereo unspecified),growth inhibition,[1],4.25%
same,growth inhibition,[2],0.85%
same,growth inhibition,[3],2.35%
Fc1ccc(P(c2ccc(F)cc2)c2ccc(F)cc2)cc1,growth inhibition,[1],41.4%
same,growth inhibition,[2],9.6%
same,growth inhibition,[3],19.1%
Clc1ccc(C(c2cccs2)N2CCNCC2)cc1 (stereo unspecified),growth inhibition,[2],-2.75%
same,growth inhibition,[3],5.35%
CC1CC(C)(C)N=C(Cc2ccccc2)O1 (stereo unspecified),growth inhibition,[1],-26.6%
same,growth inhibition,[3],2.05%
C[N+](C)(CCNC(=O)c1cccc2cc3ccccc3nc12)Cc1ccc([N+](=O)[O-])s1,growth inhibition,[2],-37.2%
same,growth inhibition,[4],-12.7%
same,growth inhibition,[5],4.1%
same,growth inhibition,[6],-40%
same,growth inhibition,[3],-36.7%
COc1ccc(-c2cc(=O)c3c(O)cc(C)cc3o2)cc1OC,growth inhibition,[2],-25.6%
same,growth inhibition,[3],-21.6%
O=C(O)c1n[nH]nc1Cl,growth inhibition,[2],0.7%
same,growth inhibition,[4],5.35%
same,growth inhibition,[5],-4.2%
same,growth inhibition,[6],-6.15%
CCCN(CCC)CCC(=O)OCC,growth inhibition,[1],-18.2%
same,growth inhibition,[3],-10.9%
C=C(C)C(=O)OC1CC2(C)OC(=CC2=O)C(C)CC2OC(=O)C(=C)C12 (stereo unspecified),growth inhibition,[2],18.1%
same,growth inhibition,[5],25.2%
same,growth inhibition,[6],33.5%
same,growth inhibition,[3],-34.6%
CCCCCCCCCCCCCCCCOc1ccc(C(=O)NN)cc1N,growth inhibition,[1],-18.6%
same,growth inhibition,[3],-14.6%
C=C1C2CCC3C4(C)CCCC(C)(C(=O)O)C4CCC3(C2)C1OC(=O)/C(C)=C/C (stereo unspecified),growth inhibition,[2],4.85%
same,growth inhibition,[4],-7.05%
same,growth inhibition,[5],25.1%
same,growth inhibition,[6],0.75%
same,growth inhibition,[3],-59.4%
CN(c1ccccc1Cl)S(C)(=O)=O,growth inhibition,[1],-4.2%
same,growth inhibition,[3],-0.25%
COc1cc(/C=N\Nc2ccccc2[N+](=O)[O-])cc(OC)c1OC,growth inhibition,[1],-11.4%
same,growth inhibition,[3],-12.9%
Cc1ccc(COC(=O)c2cccnc2)cc1,growth inhibition,[2],-18.6%
same,growth inhibition,[3],8.65%
COc1cc(/C=N\NC(=O)OC(C)(C)C)cc(OC)c1OC,growth inhibition,[1],6.25%
same,growth inhibition,[3],10.5%
O=C1c2cccnc2-c2nccc3ccnc1c23,growth inhibition,[2],58.8%
same,growth inhibition,[4],63%
same,growth inhibition,[5],45.6%
same,growth inhibition,[6],57.5%
same,growth inhibition,[3],-37.7%
CCOc1ccc(Br)cc1/C=N/NS(=O)(=O)c1ccc(C)cc1,growth inhibition,[2],29.1%
same,growth inhibition,[3],8.35%
COc1ccc(-c2coc3c4c(ccc3c2=O)OCO4)cc1OC,growth inhibition,[2],-13.4%
same,growth inhibition,[4],0.45%
same,growth inhibition,[5],7.2%
same,growth inhibition,[6],-8.45%
same,growth inhibition,[3],-30.8%
CCCCCCCCOC(=O)C(=O)C(C#N)c1ccccc1 (stereo unspecified),growth inhibition,[1],6.95%
same,growth inhibition,[3],10.2%
CC(C)N(C)c1ccc(N=Nc2cc(Cl)ccc2Cl)cc1,growth inhibition,[1],-27.6%
same,growth inhibition,[3],-24.4%
